These results are taken from PubChem BioAssay AID2013 (Sanford-Burnham Center for Chemical Genomics, 2009).

Screen size: about 290,000 compounds; about 370 (0.13%) were called active. This is one part of a sample in which actives are shown more often than they occur.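 How the source made its calls: active means spots per cell inhibited over 60%, with over 100 cells counted and total cytoplasm intensity under 500,000; inconclusive means wells with under 100 cells, flagged as likely toxic; inactive means the rest.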 Potency and affinity values are given separately.

As a reminder, the inhibition is the drop in the measured response relative to a control, in per cent.

For the experiment, the target named is G-protein coupled receptor 55 (Homo sapiens) (UniProt Q9Y2T6). Kind of experiment: inhibition of LPI-stimulated GPR55 beta-arrestin translocation – imaging, U2OS, beta-arrestin-GFP, LPI agonist, primary screen (AID 2013).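 Further: U2OS cells stably carrying GPR55 and arrestin-GFP stimulated by 5 µM LPI near EC80; imaged beta-arrestin-GFP aggregate spots per cell after agonist stimulation; plate controls were LPI-stimulated DMSO wells for no effect and DMSO wells without LPI for full effect.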 The note with it: LPI antagonism, at 10 µM, active compounds read high.
G-protein coupled receptor 55 (Homo sapiens), sequence (Q9Y2T6 whole entry, looked up): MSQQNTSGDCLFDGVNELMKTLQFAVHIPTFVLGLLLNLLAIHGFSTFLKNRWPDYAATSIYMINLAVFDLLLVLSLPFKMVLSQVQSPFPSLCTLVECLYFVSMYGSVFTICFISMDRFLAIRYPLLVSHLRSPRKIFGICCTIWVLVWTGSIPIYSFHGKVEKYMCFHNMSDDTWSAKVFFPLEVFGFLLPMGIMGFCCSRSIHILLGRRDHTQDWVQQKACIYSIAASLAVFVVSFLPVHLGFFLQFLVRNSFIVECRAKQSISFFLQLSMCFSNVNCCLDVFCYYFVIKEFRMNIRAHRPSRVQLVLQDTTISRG
Regarding `CCOC(=O)c1nc(Nc2ccccc2)c2ccccc2n1`, the inhibition was -3.5% (inactive).

As to `CCCNC(=O)c1ccc(C2SCC(=O)N2Cc2ccccc2)cc1` (stereo not drawn), the inhibition is 0% (inactive).

Regarding `CC(C)CCNCC(O)CON=C1c2ccccc2-c2ccccc21` (stereo not drawn), the inhibition was 35% (inactive).

In the case of `CCOC(=O)C1=C(C)NC(C)=C(C(=O)OC)C1c1cccc([N+](=O)[O-])c1` (stereo not drawn), the inhibition was 14.8% (inactive).

As to `N#Cc1c(N)nc(SCC(=O)C23CC4CC(CC(C4)C2)C3)c(C#N)c1-c1ccc(Cl)cc1`, the inhibition is 0.2% (inactive).

On to `Cc1ccc(NC(=O)CSc2nnc3n2CCCCC3)cc1`, for which the inhibition was 4.6% (inactive).

Take `Cc1onc(-c2ccccc2)c1C(=O)N1CCCN2C(=O)c3ccccc3C21` (stereo not drawn): the inhibition is -4.5% (inactive).

Turning to `OCC[C@@H]1C[C@H](O)[C@@H](O)[C@]2(Cc3ccccc3O2)O1`, the inhibition is -2.3% (inactive).

Turning to `CCC(=O)NC(c1ccccc1)c1c(OC(C)=O)ccc2ccccc12` (stereo not drawn), the inhibition was 9.1% (inactive).

Turning to `Cc1ccc(N2CN(CCc3ccccc3)CNC2=S)cc1`, the inhibition is 5% (inactive).

On to `COc1ccc(C(OCC(O)CNCCc2ccccc2)c2ccc(OC)cc2)cc1` (stereo not drawn), for which the inhibition is 8.1% (inactive).

As for `COc1ccc(N2CCN(C(=O)NCc3ccc(C)cc3)CC2)cc1`, the inhibition is 1% (inactive).

Take `CCOC(=O)C1CCN(CC(=O)Nc2ccc(OC)c(Cl)c2)CC1`: the inhibition was 17.5% (inactive).

As to `COc1cc(C2c3c(oc4cc(C)c(C)cc4c3=O)C(=O)N2c2cc(C)ccn2)ccc1O` (stereo not drawn), the inhibition was 2.8% (inactive).

On to `CC1=NOC(=O)/C1=C\c1ccc(-c2ccc(Cl)cc2Cl)o1`, for which the inhibition is 21% (inactive).

For the compound `Cc1cc(N)n2nc(C)c(-c3ccccc3)c2n1`, the inhibition is -2.4% (inactive).

Consider `COc1ccc(-c2csc(Nc3ccc(S(N)(=O)=O)cc3)n2)cc1`, for which the inhibition is 4.6% (inactive).

Regarding `CC(C)(C)OC(=O)CC12CCCCC1NC(=O)O2` (stereo not drawn), the inhibition was -7.6% (inactive).

With `COc1ccccc1NC(=O)COC(=O)c1ccccc1C(=O)N1CCN(c2ccccc2)CC1`, the inhibition was -1.1% (inactive).

For the compound `COc1ccc(-c2noc(-c3ccccc3-c3ccccc3)n2)cc1`, the inhibition was 10.6% (inactive).

As for `CN1C(=O)[C@H]2[C@@H](/C=C/c3ccccc3)N3C(=O)CN(CC4CC4)C(=O)[C@@]3(C)[C@H]2C1=O`, the inhibition was 7.6% (inactive).

For `CCN(C(=O)CC(C)C)c1nnc(Cn2nnc3ccccc32)s1`, the inhibition is 6.1% (inactive).

For the compound `Cc1nc2ccccc2n1CC(O)Cn1c(C(F)(F)F)nc2ccccc21` (stereo not drawn), the inhibition is 6.6% (inactive).

On to `CN(C)c1ccc(/C=N/n2c(COc3ccccc3)n[nH]c2=S)cc1`, for which the inhibition is 1.6% (inactive).

With `CCOC(=O)c1cc(C#N)c(Oc2cccc(C(F)(F)F)c2)nc1-c1ccccc1`, the inhibition was 10% (inactive).

As for `Cc1ccc(-n2c(C)csc2=N)cc1`, the inhibition was 6.4% (inactive).

`CCN(CC)S(=O)(=O)c1ccc(NCC2COc3ccccc3O2)c([N+](=O)[O-])c1` (stereo not drawn): the inhibition was 8.6% (inactive).

For `NS(=O)(=O)c1ccc(Oc2ccc(S(N)(=O)=O)cc2)cc1`, the inhibition was -4.4% (inactive).

Regarding `O=C(O)CC/C(=N\NC(=O)CNC(=O)/C=C/c1ccccc1)c1ccccc1`, the inhibition was 2.6% (inactive).

Consider `CC1(c2ccccc2)CC(C)(C)N(C(=O)c2cc([N+](=O)[O-])cc([N+](=O)[O-])c2)c2ccccc21` (stereo not drawn), for which the inhibition was 64.4% (active).

`COc1ccc(C(CNC(=O)C(C)(C)Oc2ccc(Cl)cc2)N2CCCCC2)cc1` (stereo not drawn): the inhibition was 3.2% (inactive).

Consider `COC(=O)c1c(NC(NC(=O)CC(C)C)C(Cl)(Cl)Cl)sc2c1CCC2` (stereo not drawn), for which the inhibition was 60% (inactive).

As to `O=C1NC(c2ccccc2)=NC1(Nc1ccccn1)C(F)(F)F` (stereo not drawn), the inhibition was 13.1% (inactive).

For `Cc1ccccc1N=Nc1c(C)[nH]n(C(N)=S)c1=O`, the inhibition is 93.2% (active).

For `COc1ccc(CN(CCC#N)C(=S)NC(=O)c2ccccc2)cc1`, the inhibition is 21.1% (inactive).

For the compound `CC(=O)N1CCN(c2ccc(NC(=O)c3ccc([N+](=O)[O-])cc3Cl)cc2)CC1`, the inhibition is 3.5% (inactive).

In the case of `CC(=O)Nc1ccc(C(=O)OCC(=O)Nc2ccccc2Sc2ccccc2)cc1`, the inhibition was 16.2% (inactive).

`CC(=O)Oc1ccc(C(=O)Cc2ccccn2)c(O)c1`: the inhibition is 1% (inactive).

Take `Cc1csc(SCC(=O)Nc2sccc2C(N)=O)n1`: the inhibition is 2.4% (inactive).

Consider `Fc1ccc2[nH]c3c(N4CCN(c5ccccc5)CC4)ncnc3c2c1`, for which the inhibition was -5.9% (inactive).

In the case of `Cc1ccc(CNC(=O)c2nnn(CC(=O)Nc3cccc(C)c3C)c2N)cc1`, the inhibition was 18.1% (inactive).

Consider `COc1ccc(-c2oc(/N=C/N3CCCC3)c(C#N)c2-c2ccc(OC)cc2)cc1`, for which the inhibition was 14.8% (inactive).

For `N/C(Cc1cccs1)=N\OC(=O)COc1ccc(Cl)cc1Cl`, the inhibition was -3.5% (inactive).

`OC(CNCCc1ccc(C(F)(F)F)cc1)COc1ccc2ccccc2c1` (stereo not drawn): the inhibition is 30.5% (inactive).

`CCCCCCCc1c(C)nc(N2CCOCC2)[nH]c1=O`: the inhibition was 3.4% (inactive).

With `CC1CC(N(C(=O)c2ccc(Cl)cc2)c2ccccc2)c2ccccc2N1C(=O)c1ccco1` (stereo not drawn), the inhibition was 10.9% (inactive).

`COCc1nnc(NC(=O)C2CC(=O)N(C3CCCC3)C2)s1` (stereo not drawn): the inhibition is 8.2% (inactive).

For `O=C1NC(=S)N/C1=C/c1cc2c(cc1[N+](=O)[O-])OCO2`, the inhibition is 4.7% (inactive).

As for `OCCNc1ncnc2c1c(-c1ccccc1)c(-c1ccccc1)n2Cc1ccco1`, the inhibition was -0.4% (inactive).

Turning to `CC1=CC(=C(C#N)C#N)C=C(C)N1CCN1CCN(C(=O)Nc2cccc(Cl)c2)CC1`, the inhibition is 3.5% (inactive).

In the case of `O=C(CN(C(=O)CCC(=O)Nc1nccs1)c1ccc(F)cc1)NCC1CCCO1` (stereo not drawn), the inhibition was 15% (inactive).

On to `Fc1ccc(Nc2nc(NCc3ccco3)c3ccccc3n2)cc1`, for which the inhibition is 60.1% (inactive).

As to `CCN(C(=O)CSc1nc(-c2ccccc2)c(-c2ccccc2)[nH]1)C1CCS(=O)(=O)C1` (stereo not drawn), the inhibition was 15.5% (inactive).

Regarding `O=C(O)c1cccc(COc2ccccc2Cl)c1`, the inhibition is 4.2% (inactive).

Consider `CCOc1ccc(CN2CCN(CC(O)Cn3c4ccccc4c4ccccc43)CC2)cc1` (stereo not drawn), for which the inhibition was 79.4% (active).

Regarding `COc1ccc(Oc2c(-c3ccc(O)cc3O)n[nH]c2C)cc1`, the inhibition was 11% (inactive).

For `CNS(=O)(=O)c1ccc(Oc2ccc(S(=O)(=O)NC)cc2)cc1`, the inhibition was 19% (inactive).

As for `CC(C)CCNc1c(-c2cccs2)nc2ccccn12`, the inhibition is 8.2% (inactive).

As for `Cc1ccc(N/N=C(\C#N)C(=N)N2CCCCC2)cc1`, the inhibition is 2.6% (inactive).

For the compound `Cc1cccc(NC(=S)N2CCC(NC(=O)c3ccco3)CC2)c1`, the inhibition is 7.3% (inactive).

For the compound `Cc1c(CN2CCN(CC(C)(C)C)C(CCO)C2)[nH]c2ccccc12` (stereo not drawn), the inhibition was 7.5% (inactive).

Take `C=CCN1C=CC(=CC=C(C#N)C#N)C=C1`: the inhibition is 67.9% (active).

`CCOc1ccc(NCc2cc3c(C(C)(C)C)nn(-c4ccccc4)c3[nH]c2=O)cc1`: the inhibition was 19.3% (inactive).

`CC(C)C(=O)Nc1ccc2c(c1)nc(CCN1CCCCC1)n2C`: the inhibition was -5.6% (inactive).

As to `CCC1(C)CC(=O)N(c2ccc(F)c(Cl)c2)C(=O)C1`, the inhibition is 0.3% (inactive).

On to `C=CCN(C(=O)CNC(=O)c1ccco1)C(C(=O)NC1CCCCC1)c1ccc(F)cc1` (stereo not drawn), for which the inhibition is 73.3% (active).

For the compound `CC(C)(C)c1ccc(S(=O)(=O)Nc2ccc(Cc3ccncc3)cc2)cc1`, the inhibition was 80.2% (active).

Take `COc1ccc(NC(=O)N2CCN(c3cccc(C(F)(F)F)c3)CC2)cc1`: the inhibition was 12.5% (inactive).

Turning to `Cc1ccc(OCc2ccc(C#N)cc2)c(C(=O)c2cc(C#N)c(=O)n(C3CC3)c2)c1`, the inhibition was -4.5% (inactive).

Take `Cc1ccc(/C=C2/NC(=O)N(Cc3ccccc3F)C2=O)o1`: the inhibition is -7.6% (inactive).

Consider `CCOC(=O)c1cc2c(=O)n3cccc(C)c3nc2n(C)c1=N`, for which the inhibition is 4.1% (inactive).

As for `O=C(NC(=S)Nc1ccc(Cl)c(C(=O)O)c1)c1cccc(COc2ccccc2)c1`, the inhibition is 3.5% (inactive).

On to `CNc1oc(C)nc1S(=O)(=O)c1ccccc1`, for which the inhibition was -6.5% (inactive).

On to `CCc1ccc2c(c1)cc(CN(C(=S)Nc1ccccc1C)C1CC1)c1nnnn12`, for which the inhibition was -0.7% (inactive).

With `CN1CCN(C(=O)c2cnn(-c3ccccc3)c2NC(=O)c2ccccc2Br)CC1`, the inhibition was 2.7% (inactive).

With `Cc1ccccc1NC(=O)CSc1nc2ccccc2o1`, the inhibition was -27.6% (inactive).

As for `Cc1ccc(SCc2cn3cccnc3n2)cc1`, the inhibition was -13.1% (inactive).

On to `COc1ccc(C(CCNCc2ccccc2)c2ccc(F)cc2)cc1` (stereo not drawn), for which the inhibition is 37.5% (inactive).

For the compound `Clc1ccc(C(c2ccccc2)N2CCNCC2)cc1` (stereo not drawn), the inhibition was 20% (inactive).

For the compound `O=C(Cn1c(=O)c2cccn2c2cccnc21)N1CCN(c2ccc(Cl)cc2)CC1`, the inhibition was -2.4% (inactive).

For `C=C(C)CNC(=S)NNC(=O)CCn1c2ccccc2c2ccccc21`, the inhibition is -10.4% (inactive).

Consider `CCCN1Cc2cccc(C(=O)N3CCN(c4ccc(F)cc4)CC3)c2C1=O`, for which the inhibition was 2.2% (inactive).

For the compound `Cc1ccc(C(=O)NC2CC(C)(C)NC(C)(C)C2)cc1Cl`, the inhibition was -5.9% (inactive).

With `CN(/C(=N/S(=O)(=O)c1ccccc1)c1ccccc1)S(=O)(=O)c1ccccc1`, the inhibition was 5.7% (inactive).

As to `NS(=O)(=O)c1ccc(CCNC(=O)CSc2nc3ccsc3c(=O)n2CCCCCC(=O)O)cc1`, the inhibition is 14.8% (inactive).

Take `CCOc1ccc(N(CC(=O)Nc2ccc(C)c(F)c2)C2=NC3CS(=O)(=O)CC3S2)cc1` (stereo not drawn): the inhibition is 2.9% (inactive).

On to `CCCCNC(=S)N(C)/N=C/c1sc(N2CCCCC2)nc1-c1cccs1`, for which the inhibition was 11.7% (inactive).

As for `COc1cc(/C=C(/NC(=O)c2ccccc2)C(=O)N2CCOCC2)c([N+](=O)[O-])cc1OC`, the inhibition was 13.2% (inactive).

Turning to `c1ccc(-c2ccccc2-c2nc(-c3ccncc3)no2)cc1`, the inhibition is 41.2% (inactive).

As for `CC(C)(C)n1nnnc1C(c1cccs1)N(Cc1cccnc1)CC1CCCO1` (stereo not drawn), the inhibition is 4.3% (inactive).

For the compound `Cn1c(=O)c2c(ncn2Cc2nnc(N)s2)n(C)c1=O`, the inhibition is 3.3% (inactive).

Regarding `CCS(=O)(=O)Nc1ccc(Cc2ccncc2)cc1`, the inhibition was -1.6% (inactive).

As to `O=C(Nc1ccnc(=O)[nH]1)c1sc2ccccc2c1Cl`, the inhibition is 5.4% (inactive).
